PubChem BioAssay (NCI)
Compounds without any hit were thinned out: in the full panel of roughly 83,000, 20% have a hit.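 Growth was measured after 48 h exposure to one concentration of compound in 96-well plates. Values under 10 count as active.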 Unmarked numbers belong to inactive results. Active and inactive are the calls of the source.

What was measured:
Assay in all cases: NCI-60 one-dose screen, 48 h (100 = growth as untreated, 0 = no growth, -100 = all killed)
Conditions in all cases: 10 µM unless noted
[1] = tested on: NCI-H226 lung
[2] = tested on: NCI-H322M lung
[3] = tested on: HOP-62 NSCLC
[4] = tested on: NCI-H460 lung
[5] = tested on: HOP-92 NSCLC
[6] = tested on: NCI-H522 lung
[7] = tested on: A549/ATCC NSCLC
[8] = tested on: 786-0 renal
[9] = tested on: DU-145 prostate
[10] = tested on: K-562 leukemia
[11] = tested on: MALME-3M melanoma
[12] = tested on: MDA-MB-231 breast
[13] = tested on: RXF 393 renal
[14] = tested on: SF-268 CNS
[15] = tested on: SF-295 CNS
[16] = tested on: SF-539 CNS
[17] = tested on: UACC-257 melanoma
[18] = tested on: M14 melanoma
[19] = tested on: COLO 205 colon

SMILES | growth [1] | growth [2] | growth [3] | growth [4] | growth [5] | growth [6] | growth [7] | growth [8] | growth [9] | growth [10] | growth [11] | growth [12] | growth [13] | growth [14] | growth [15] | growth [16] | growth [17] | growth [18] | growth [19]
Clc1cnc(Nc2ccc(OCCN3CCCC3)cc2)nc1NCc1ccco1 | -9.35% (active) | 19.9% | 11.7% | 3.25% (active) | 5.42% (active) | 55.2% | 11.3% | 23.7% | 17.5% | 16.4% | 26.1% | -5.14% (active) | -37.7% (active) | 21.1% | 31.2% | -14.2% (active) | 49.1% | 35.1% | 
CCCCS(=O)(=O)Oc1ccc(-c2nc(C)c(C(=O)OCC)s2)cc1C=O |  | 86.7% | 68.4% | 58.7% | 69.5% | 58.3% | 101% | 74.4% | 61.4% | 13.7% | 75.1% | 76.7% |  | 79.3% | 67.5% | 58% | 96.2% |  | 106%
O=C1Nc2ccccc2SC1C1SC(=S)N(Cc2ccccc2)C1=O (stereo not drawn) | 107% | 113% | 110% | 106% | 53.1% | 100% |  | 100% | -34.7% (active) | 4.45% (active) | 53.7% | 94.8% |  | 37.7% | 63.2% | 90.7% | 88.3% | 94.5% | 
N=C(N)c1ccc(-c2ccc(-c3ccc(Cl)cc3Cl)o2)nc1 | 96.9% | 30.7% | 29.1% | -63.2% (active) | 77.4% | 30% | 6.38% (active) | -22% (active) | 24.1% | 1.13% (active) | 90% | -38% (active) | 64.4% | 80.1% | -62.8% (active) | 42.6% | 91.4% | 70.2% | 
CCCCCCCC/C=C/CCCCCCCC1=NCC[N+]1(CCO)CCO | 71.1% | 83.8% | 74.8% | 42.7% | 46.4% | 29% | 81.9% | 72.3% | 78.9% | 32.7% | 96.2% | 56.6% | 50.1% | 75.2% | 79.6% | 90.3% | 104% | 71.4% | 
O=C(/C=C/C12c3ccccc3C(c3ccccc31)C1C(=O)N(c3ccc(Cl)cc3)C(=O)C12)c1ccccn1 (stereo not drawn) | -49.3% (active) | 11.3% | 5.06% (active) | -32.3% (active) | -53.7% (active) | -6.34% (active) | 5.63% (active) | -60.7% (active) | -86.5% (active) | 4.62% (active) | -52% (active) | -16% (active) | -88.6% (active) | 8.62% (active) | -9.27% (active) | -52.7% (active) | 2.58% (active) | -1.41% (active) | 
COc1ccc(C2CC(c3ccc4ccccc4c3)=NN2c2nc(O)c(C3=c4cc(Cl)ccc4=NC3=O)s2)cc1 (stereo not drawn) | -73.2% (active) | -29.7% (active) | -53.8% (active) | -20% (active) | -57.2% (active) | -82% (active) | -56% (active) | -80.5% (active) | -20.7% (active) | -27.2% (active) | -54.3% (active) | -38.6% (active) | -67.3% (active) | -33.6% (active) | -61.9% (active) | -52.5% (active) | -50.8% (active) |  | -79.4% (active)
Clc1ccc(/C=N\N=c2\scc(-c3ccc(Cl)cc3)n2/N=C/c2ccc(Cl)cc2)cc1 | 111% | 95.7% | 107% | 97.9% | 106% |  | 75.7% | 98.1% | 105% |  | 100% | 101% | 108% | 97.8% | 109% | 96.1% | 77.9% |  | 113%
